Data as given in ChEMBL document CHEMBL3433997, “St. Jude Leishmania screening dataset” (2016).

What was measured:
Type in all cases: functional
[1] = target: Solute carrier family 2, facilitated glucose transporter member 1 (Homo sapiens) (UniProt P11166); experiment: ST_JUDE_LEISH: Cytotoxicity at 2uM final concentration against transgenic Leishmania Mexicana promastigotes LmGLUT1 that are glucose transport deficient and complemented with the human glucose transporter GLUT1. Activity is measured by DNA content using SYBR green in vitro
[2] = target: Hexose transporter 1 (Plasmodium falciparum) (UniProt O97467); experiment: ST_JUDE_LEISH: Cytotoxicity at 2uM final concentration against transgenic Leishmania Mexicana promastigotes LmPfHT that are glucose transport deficient and complemented with the Plasmodium falciparum hexose transporter. Activity is measured by DNA content using SYBR green in vitro
[3] = target: Glucose transporter (Leishmania mexicana) (UniProt O61059); experiment: ST_JUDE_LEISH: Cytotoxicity at 2uM final concentration against transgenic Leishmania Mexicana promastigotes LmGT2 that are glucose transport deficient and complemented with the L. Mexicana glucose transporter 2. Activity is measured by DNA content using SYBR green in vitro

Chain of Solute carrier family 2, facilitated glucose transporter member 1 (Homo sapiens) (P11166 whole entry): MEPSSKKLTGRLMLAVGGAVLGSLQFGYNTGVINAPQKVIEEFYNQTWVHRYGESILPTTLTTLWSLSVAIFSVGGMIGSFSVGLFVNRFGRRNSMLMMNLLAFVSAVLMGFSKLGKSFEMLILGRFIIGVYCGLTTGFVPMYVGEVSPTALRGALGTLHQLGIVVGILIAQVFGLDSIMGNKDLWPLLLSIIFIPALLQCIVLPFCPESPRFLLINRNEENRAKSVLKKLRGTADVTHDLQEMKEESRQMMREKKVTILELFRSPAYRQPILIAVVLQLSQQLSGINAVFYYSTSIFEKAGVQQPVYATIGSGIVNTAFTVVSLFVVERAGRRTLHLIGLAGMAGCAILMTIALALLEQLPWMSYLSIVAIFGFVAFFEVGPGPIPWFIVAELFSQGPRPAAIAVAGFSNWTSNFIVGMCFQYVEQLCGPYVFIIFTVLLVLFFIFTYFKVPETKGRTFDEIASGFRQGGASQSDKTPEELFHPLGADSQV

SMILES | inhibition [1] [%] | inhibition [2] [%] | inhibition [3] [%]
CCCNC(=O)c1ccc(N2CCC(c3ccccc3C)CC2)nc1 | 0.89 | 0.25 | 0.97
Nc1nc(Nc2ccc(Cl)cc2)nc2ccccc12 | 14 | 12.4 | 6.83
Fc1cccc2sc(Nc3nc(-c4ccccn4)cs3)nc12 | 1.42 | 0.63 | -5.6
CC1CCN(c2nc(C(=O)NCCc3ccc(Cl)c(Cl)c3)c(C(C)C)s2)CC1 | 0.93 | 0.99 | 2.67
CCCC1N=C(N)N=C(N)N1c1ccc(CC)cc1 (stereo unspecified) | 1.98 | 0.44 | 1.72
N#Cc1ccc(CN2CCCN(Cc3cccc(NC(=O)c4cc5ccccc5s4)c3)CC2)cc1 | -0.46 | -0.58 | -1.54
CCc1cn2c3c(cc(C(=O)N[C@@H](Cc4ccccc4)[C@H](O)CNC4CCCC4)cc13)N(C)S(=O)(=O)CC2 | 8.55 | 9.26 | 5.93
O=c1[nH]ccc2nc(N[C@@H]3CCNC3)nc(Nc3cc(Cl)cc(Cl)c3)c12 | 7.56 | 8.18 | 9.4
CCCc1ccc(NC(=O)c2ccc(CN3CCCN(Cc4cccc(O)c4)CC3)cc2)cc1 | 3.2 | 2.61 | 3.95
CCCCCCn1c(Sc2ccc(C#N)c([N+](=O)[O-])c2)nnc1-c1ccccc1 | 8.64 | 11.1 | 6.76
CC(=O)CC(=O)N1CCN(c2ccccc2)CC1 | -0.36 | -0.81 | -0.35
FC(F)(F)c1cccc(Nc2nc3nonc3nc2NC2C3CC4CC(C3)CC2C4)c1 (stereo unspecified) | 3.05 | 1.79 | 0.47
CC(C)Nc1cc(C(=O)N[C@@H](Cc2ccccc2)[C@H](O)CNC2CCOCC2)c(F)c(N2CCCCS2(=O)=O)c1 | 6.75 | 5.16 | 4.99
C=CCOc1ccc(C2C(C(=O)OC)=C(C)NC3=C2C(=O)c2ccccc23)cc1OC (stereo unspecified) | -0.61 | 4.51 | 1.15
CC(=O)Oc1cc(OCc2ccccc2)c(OC(C)=O)c(OCc2ccccc2)c1 | 6.3 | 5.31 | -0.19
Cc1cc(NC(=O)[C@H](CC2CCCCC2)Nc2ccc(C#N)c3ccccc23)ccc1F | 5.97 | 7.28 | 1.62

SMILES | inhibition [1] [%] | inhibition [2] [%] | inhibition [3] [%]
Cc1cc(C(F)(F)F)cc(-n2ncc(-c3ccc(C(=O)NCCNCc4ccccc4)cc3)c2N)n1 | 0.77 | 1.46 | -0.24
COc1ccccc1NC(=O)Nc1ccc(-c2ccc(-c3nc4cc(C(F)(F)F)ccc4[nH]3)cc2)cc1 | 9.03 | 4.25 | 2.26
CN1CCN(CCCN(Cc2csc(-c3ccc(CNCc4ccccc4)cc3)n2)S(=O)(=O)c2ccccc2Cl)CC1 | 1.75 | 0.37 | 2.9
COc1cccc(CNCC(C)(C)c2nc(-c3ccc(Cl)c(O)c3)c(-c3ccncc3)[nH]2)c1 | -1.42 | -3.17 | 2.87
CNC(=O)c1cnc(Nc2ccc(N3CCN(C)CC3)cc2)nc1Nc1cccc([N+](=O)[O-])c1 | 2.86 | -0.17 | 1.22
CCC[C@@H]([C@@H](CC(C)C)C(=O)N[C@H](C(=O)Nc1nccs1)C(C)(C)SCCNC(=O)OCC)N(O)C=O | 2.68 | 4.73 | 3.58
O=S(=O)(Nc1cccc(CCN2CCC(N3CCCCC3)CC2)c1)c1cccc2cccnc12 | 0.25 | 0.35 | -2.07
OC(CNc1ccnc(Nc2ccc(Cl)cc2)n1)c1ccccc1C(F)(F)F (stereo unspecified) | 10 | 9.74 | 5.08
CC(C)Cn1cc2c(ccc3nc(N)nc(N)c32)n1 | 1.25 | 0.94 | 0.32
CC(C)c1ccc(O)cc1Nc1ccnc2ccc(C(F)(F)F)cc12 | 1.29 | -0.72 | -0.66
CCN(CC)CCN(Cc1ccc(-c2ccc(C(F)(F)F)cc2)cc1)C(=O)Cn1c(CCc2cccc(F)c2F)cc(=O)c2c1CCCC2 | 11.6 | 12.3 | 9.85
CN1CCC(N(Cc2ccc(-c3ccc(C(F)(F)F)cc3)cc2)C(=O)Cn2c(SCc3cccc(F)c3F)cc(=O)c3c2CCC3)CC1 | -1.29 | 0.12 | 1.56
CC1(C)CC2CC(C)(CN2C(=O)c2cc(C(C)(C)C)nn2Cc2ccccc2)C1 (stereo unspecified) | 7.67 | 7.75 | 5.94
N=C(N)c1cccc(OCCCOc2cccc(NC(=O)Nc3ccc([N+](=O)[O-])cc3)c2)c1 | 4.46 | 3.16 | 2.32
CC(CN1CCN(C)CC1)C(=O)Nc1ccc(-c2csc(-c3nc4ccccc4[nH]3)c2)cc1 (stereo unspecified) | 4.03 | 5.18 | 5.51
Cc1cccc2nc(C(=O)Nc3nc(CN4CCC(C)CC4)cs3)cn12 | -0.22 | -1.59 | 1.62
